Results on 64 compounds are retold here after PubChem BioAssay AID2315 (National Center for Advancing Translational Sciences (NCATS), 2010).

Screen size: about 290,000 compounds; about 27,000 (9.3%) were called active. No stated cut-off is given here; in the data, active means inhibition mostly above about 28% (no sharp cut-off); inactive means mostly below about 43%. Many of the other results were omitted from the sample, so actives are more common in it than they were. Where a SMILES comes first, the peptide text is derived from it. [ ]: non-standard residue; d: D form. The star is where a group is joined. PhAc = O=C(Cc1ccccc1)*

This experiment can be described thus: A qHTS for Small Molecule Inhibitors of Shiga Toxin. Further: 0% is about no effect. To be noted: Vero cells, Shiga toxin protein synthesis inhibition reporter; at 38.7 µM, active compounds read high. A general note: In qHTS, concentration-response curves come from the screen itself.
By inhibition is commonly meant the change of the read-out against control, counted positive when it falls. Regarding `CC(C)C[C@@H](NC(=O)[C@H]1CCCN1C(=O)Cc1ccccc1)C(N)=O` (PhAc-[dP]-[dL]-NH2), the inhibition was 6.07% (inactive). Next, `CCOc1ccc2c(c1)c(=O)c(S(=O)(=O)c1ccc(C)cc1)cn2CC`: -4.36% (inactive). `CC(Oc1cccc(Cl)c1)C(=O)NC1CC(C)(C)NC(C)(C)C1` (centres undefined): the inhibition was -11.3% (inactive). Next, `COc1cc(C(=O)NCc2cc3cc(Cl)ccc3n2C)cc(OC)c1OC`: -6.37% (inactive).

On to `CCN1CCN(C(=O)C2CCN(S(=O)(=O)c3cc(Cl)ccc3Cl)CC2)CC1`, for which the inhibition was -5.92% (inactive).

With `O=C(COC(=O)c1c2c(nc3ccccc13)/C(=C\c1cccs1)CCC2)Nc1ccccc1Cl`, the inhibition was 24.9% (inactive). Next, `CC(C)(C)C(=O)Nc1ccc(-c2cn3cccnc3n2)cc1`: 32.2% (inactive); `CNC(=O)c1csc(-c2ccccc2)n1`: 25.9% (inactive); `C[C@H]1CCC[C@@]2(C)CCCC[C@]12O`: 12.1% (inactive). With `COc1ccc(CN2CCNC(=O)C2CC(=O)NCc2cn[nH]c2-c2ccccc2)c(F)c1` (centres undefined), the inhibition is -2.54% (inactive). The figure for `COc1cc(C(C(=O)NC2CCCC2)N(Cc2ccccc2)C(=O)c2snc(C(N)=O)c2N)ccc1O` (centres undefined) is -1.22% (inactive); for `Cc1nnc(C)n1/N=C/c1ccc(C(C)C)cc1` it is -9.61% (inactive); for `Cc1nnc(NC(=O)C(c2ccccc2)c2ccccc2)s1` it is -9.41% (inactive). The figure for `CCNC(=O)CSc1nc(-c2ccccc2)cs1` is 74.3% (active). Consider `CC(NC(=O)c1cc(-c2ccccc2)on1)c1ccccc1` (centres undefined), for which the inhibition was 0.984% (inactive). Next, `CC(C)c1ccc(NC(=S)NC2CC3C=CC2C3)cc1` (centres undefined): 81.8% (active); `O=C(COC(=O)c1cccs1)Nc1ccccc1Cl`: 36.9% (active). Regarding `COc1ccc([N+](=O)[O-])cc1C1NN=C(c2cccc3ccccc23)S1` (centres undefined), the inhibition is -12.5% (inactive). Consider `Cn1c(SCC(=O)N2CCCCC2)nc2c(c1=O)SCC2`, for which the inhibition was -17.3% (inactive). As for `COC(=O)/C=C\C(=O)Nc1cccc([N+](=O)[O-])c1`, the inhibition was 26.5% (inactive). The figure for `Cc1nn(-c2ccccc2)c(C)c1C(=O)OCC(=O)NC(=O)NC1CCCCC1` is -5.78% (inactive); for `C=CCn1c(=O)c(C(=O)Nc2ncccc2O)c(O)c2ccccc21` it is 4.1% (inactive). The figure for `CN(C)N1C(N)=C(C#N)C(c2ccc(Br)cc2)C2=C1CCCC2=O` (centres undefined) is -14.3% (inactive); for `CCc1cc2c(=O)c(-c3ccc(F)cc3)c(C(F)(F)F)oc2cc1OCC(=O)O` it is 5.27% (inactive).

With `CCOC(=O)c1ccc(NC(=S)Nc2cc(C)cc(C)n2)cc1`, the inhibition was -12.4% (inactive). The figure for `COc1ccc(/C(O)=C2/C(=O)C(=O)N(c3nc(C)c(C)s3)C2c2ccco2)cc1` (centres undefined) is 30.6% (inactive). Take `O=C(Nc1ccccc1)N1CCN(C(=O)Nc2ccccc2)CC1`: the inhibition is 14.4% (inactive).

On to `O=C(O)CCCC(=O)N1N=C(c2ccco2)CC1c1ccco1` (centres undefined), for which the inhibition was -14% (inactive). For `COc1cc(C2NC(=O)NC(c3ccccc3)=C2C(C)=O)c(Br)cc1OCC(N)=O` (centres undefined), the inhibition was -4.39% (inactive). Next, `COc1ccc(-c2csc(NC(=O)COC(=O)c3ccc(Br)o3)n2)cc1`: 92.3% (active); `Cc1ccc(O)c(/C=N/NC(=O)COc2ccc3c(C)cc(=O)oc3c2)c1`: 4.79% (inactive); `Nc1nc(-c2sc3nc4c(cc3c2N)CCCC4)nc(N2CCOCC2)n1`: 58.2% (active). Take `O=C(O)/C=C\C(=O)Nc1ccc(OCc2ccccc2)cc1`: the inhibition was 43% (inactive).

As for `N#Cc1ccc(S(=O)(=O)NCC(=O)OCC(=O)NCCc2ccccc2)cc1`, the inhibition was -5.8% (inactive).

Regarding `CN1CCN(NC(=O)Nc2ccc(Br)cc2)CC1`, the inhibition was 24.3% (inactive). Next, `Cc1ccc(C(=O)Nc2nc(N)n(-c3ccccc3)n2)cc1`: 38.4% (active); `CC(C)CC(=O)c1c[nH]c(C(=O)NCc2ccccc2)c1`: -10% (inactive). Next, `c1ccc(CN2CCC(N=C3NN=C(c4ccc5c(c4)OCCO5)CS3)CC2)cc1`: 116% (active).

Consider `COc1ccc(CN2CCCC(N3CCc4ccccc4C3)C2)c(O)c1` (centres undefined), for which the inhibition was -7.05% (inactive). The figure for `Cc1cccc(N2C(=O)NC(=O)/C(=C\c3cnn(-c4ccccc4)c3)C2=O)c1` is 65.5% (active); for `CC1CC(C)CN(CCOc2cccc3ccccc23)C1` (centres undefined) it is -12.3% (inactive); for `Cc1ccc(S(=O)(=O)c2ccc(Oc3ccccc3)cc2)cc1` it is -11.7% (inactive). The figure for `COc1ccc(C(=O)Cc2cnn(-c3ccccc3)c2)c(O)c1` is 104% (active). As for `COc1cccc(NC(=O)CN(C)CC(=O)Nc2ccc3c(c2)CCC3)c1`, the inhibition was -9.55% (inactive).

For the compound `Cc1ccc(C(=O)/C=C/c2c(C)nn(-c3ccccc3)c2Cl)cc1`, the inhibition was 45.2% (active). Next, `CCC(=O)Nc1ccc2nn(-c3ccc(F)cc3)nc2c1`: 74.1% (active); `CCOc1ccc(OCC)c(NC(=O)CCS(=O)(=O)c2ccc(C)cc2)c1`: -3.57% (inactive). For `O=C(Nc1ccc2c(c1)C(=O)OC2)Nc1cccc2ccccc12`, the inhibition was 12.8% (inactive). `O=C(NC(Cc1ccc(O)cc1)C(=O)O)/C(=C/c1ccccc1)NC(=O)c1ccccc1` (centres undefined): the inhibition was 8.2% (inactive).

For `C=CCc1cccc(/C=N/NC(=O)COc2ccc(-n3cnnn3)cc2)c1O`, the inhibition was 19.1% (inactive).

As for `CC1=C/C(=N\OS(=O)(=O)c2ccccc2)C=CC1=O`, the inhibition is 67.3% (active). In the case of `Cc1nc2ccccc2n1CC(O)c1ccccc1` (centres undefined), the inhibition is -2.2% (inactive). Next, `Cc1ccc(C)c(NC(=O)c2cc(-c3cc(C)cc(C)c3O)n[nH]2)c1`: 1.58% (inactive). Regarding `COC(=O)c1ccc(CN2CCCC(C(=O)Nc3cccc(-n4cnnn4)c3)C2)cc1` (centres undefined), the inhibition was -11.4% (inactive). Next, `Cc1onc(C(=O)Nc2ccc3c(c2)OCO3)c1[N+](=O)[O-]`: 62.7% (active); `COc1ccccc1C(=O)COC(=O)CNS(=O)(=O)c1ccc(NC(C)=O)cc1`: -27.5% (inactive); `Cc1occc(=O)c1OCc1ccc(F)cc1`: -2.22% (inactive).

`COc1ccc(C2=NOC(COC(=O)c3ccc4ccccc4n3)C2)cc1` (centres undefined): the inhibition is 22.8% (inactive).

On to `O=C(NC1CCCC1)c1cc(-c2ccccc2)on1`, for which the inhibition is 157% (active). The figure for `CN(C)c1ccc(C2N(C)C(=O)c3ccccc3N2C)cc1` (centres undefined) is -12.6% (inactive); for `O=C1NC(=O)C(c2ccc(Cl)cc2)N1` (centres undefined) it is -0.685% (inactive).

For `C[C@H]1CCC(=O)N([C@H](CSc2ccccc2)Cc2ccccc2)CC1`, the inhibition is 6.56% (inactive).

With `N#Cc1nc(COc2ccc(-c3ccccc3)cc2)oc1NCc1cccnc1`, the inhibition is 56.8% (inactive). Next, `O=C(NCc1cccc(Cl)c1)C1CCC(=O)N(C2CC2)C1` (centres undefined): 1.78% (inactive).
